# Data published in article PMC7862700, “An all-to-all approach to the identification of sequence-specific readers for epigenetic DNA modifications on cytosine”.
# What was measured:
# Test in all cases: DAPPL (digital affinity profiling via proximity ligation, sequencing); 10 mM Tris-HCl pH 7.5, 50 mM NaCl, 1 mM DTT, 4% glycerol, room temperature, 30 min; GST-TFs on glutathione beads, 16-mer random dsDNA library, 0.1% formaldehyde crosslink after washing; high values mean tight binding
# Conditions in all cases: protein: recombinant; tags: N-terminal GST; dsDNA, one strand shown
# FLI1 = biological target: T1, FLI1 (Homo sapiens, UniProt Q01543 1-452)
# T1 sequence: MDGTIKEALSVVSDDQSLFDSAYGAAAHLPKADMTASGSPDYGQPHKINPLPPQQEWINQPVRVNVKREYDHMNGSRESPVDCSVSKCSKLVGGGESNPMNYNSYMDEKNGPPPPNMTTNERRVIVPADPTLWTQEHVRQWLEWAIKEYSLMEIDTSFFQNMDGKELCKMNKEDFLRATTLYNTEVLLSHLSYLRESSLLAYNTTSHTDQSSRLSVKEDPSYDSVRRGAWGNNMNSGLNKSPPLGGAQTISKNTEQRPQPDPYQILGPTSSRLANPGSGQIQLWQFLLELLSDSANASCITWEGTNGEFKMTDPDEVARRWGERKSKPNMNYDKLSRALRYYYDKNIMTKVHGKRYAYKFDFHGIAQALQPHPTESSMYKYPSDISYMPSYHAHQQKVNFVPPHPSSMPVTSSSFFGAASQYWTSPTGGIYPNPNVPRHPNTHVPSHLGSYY
# Summary of the method: (§1)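 Beads coated with glutathione captured GST-fused human transcription factors that had been expressed in yeast, and the factors were then given DNA barcodes and pooled with a tag-only sample. The pools were incubated with 200 nmole of a random double-stranded 16-mer DNA library in Tris/NaCl/DTT/glycerol buffer for 30 min at room temperature, washed, crosslinked with 0.1% formaldehyde and proximity-ligated with BsaI/T4 ligase at 37 °C for 1 h. PCR amplification and Illumina NextSeq500 sequencing came last. Binding signal is each hexamer's read frequency for a factor divided by its frequency for the tag-only sample.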
# ELK1 = biological target: T2, ELK1 (Homo sapiens, UniProt P19419 1-428)
# T2 sequence: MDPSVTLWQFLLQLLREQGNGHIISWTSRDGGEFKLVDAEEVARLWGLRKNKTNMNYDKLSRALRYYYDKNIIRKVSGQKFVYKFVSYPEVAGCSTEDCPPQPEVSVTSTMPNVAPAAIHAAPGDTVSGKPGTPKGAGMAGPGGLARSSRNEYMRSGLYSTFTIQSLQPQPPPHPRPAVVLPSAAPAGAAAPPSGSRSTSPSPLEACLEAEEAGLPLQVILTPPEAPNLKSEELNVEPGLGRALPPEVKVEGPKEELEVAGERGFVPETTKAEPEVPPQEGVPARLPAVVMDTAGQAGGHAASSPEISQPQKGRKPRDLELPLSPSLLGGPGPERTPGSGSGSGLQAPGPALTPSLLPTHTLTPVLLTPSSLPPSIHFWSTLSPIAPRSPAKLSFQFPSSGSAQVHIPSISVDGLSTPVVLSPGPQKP
# Summary of the method: as §1
# GABPA = biological target: T3, GABPA (Homo sapiens, UniProt Q06546 1-454)
# T3 sequence: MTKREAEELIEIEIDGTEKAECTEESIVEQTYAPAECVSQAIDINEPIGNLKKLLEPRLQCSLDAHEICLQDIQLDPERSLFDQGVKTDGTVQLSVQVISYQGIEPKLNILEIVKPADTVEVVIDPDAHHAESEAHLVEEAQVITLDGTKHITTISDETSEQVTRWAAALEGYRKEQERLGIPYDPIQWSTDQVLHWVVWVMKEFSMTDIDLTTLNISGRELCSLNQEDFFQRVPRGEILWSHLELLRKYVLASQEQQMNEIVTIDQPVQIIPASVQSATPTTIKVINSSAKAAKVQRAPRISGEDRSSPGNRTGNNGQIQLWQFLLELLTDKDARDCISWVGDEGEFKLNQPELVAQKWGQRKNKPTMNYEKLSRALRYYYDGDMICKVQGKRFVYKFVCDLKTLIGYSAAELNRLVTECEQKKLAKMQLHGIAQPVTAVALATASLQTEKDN
# Summary of the method: as §1
# ERG = biological target: T4, ERG (Homo sapiens, UniProt P11308 1-479)
# T4 sequence: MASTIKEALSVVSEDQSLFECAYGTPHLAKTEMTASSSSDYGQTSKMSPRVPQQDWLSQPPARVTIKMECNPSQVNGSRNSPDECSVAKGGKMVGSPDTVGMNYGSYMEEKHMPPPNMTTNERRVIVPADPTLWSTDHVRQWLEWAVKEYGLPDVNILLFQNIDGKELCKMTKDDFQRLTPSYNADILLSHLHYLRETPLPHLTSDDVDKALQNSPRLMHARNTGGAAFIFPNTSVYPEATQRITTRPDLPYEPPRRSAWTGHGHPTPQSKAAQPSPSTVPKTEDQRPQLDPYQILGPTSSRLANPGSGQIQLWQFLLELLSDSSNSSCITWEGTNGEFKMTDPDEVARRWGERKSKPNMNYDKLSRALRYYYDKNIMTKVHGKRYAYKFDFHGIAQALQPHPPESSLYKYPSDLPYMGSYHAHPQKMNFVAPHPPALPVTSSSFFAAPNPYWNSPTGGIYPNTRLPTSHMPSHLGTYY
# Summary of the method: as §1
# ELF1 = ELF1 (Homo sapiens, UniProt P32519 1-619)
# Summary of the method: as §1
# EHF = biological target: T5, EHF (Homo sapiens, UniProt Q9NZC4 1-300)
# T5 sequence: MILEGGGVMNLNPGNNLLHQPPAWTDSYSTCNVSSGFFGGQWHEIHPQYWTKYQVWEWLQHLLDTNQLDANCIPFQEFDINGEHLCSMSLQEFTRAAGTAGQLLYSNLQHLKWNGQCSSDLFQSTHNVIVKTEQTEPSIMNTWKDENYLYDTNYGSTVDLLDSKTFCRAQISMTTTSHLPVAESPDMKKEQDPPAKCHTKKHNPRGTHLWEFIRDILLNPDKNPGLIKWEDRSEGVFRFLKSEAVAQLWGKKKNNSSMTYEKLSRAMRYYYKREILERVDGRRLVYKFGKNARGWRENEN
# Summary of the method: as §1
# SPI1 = SPI1 (Homo sapiens, UniProt P17947 1-270)
# Summary of the method: as §1
# SPIB = SPIB (Homo sapiens, UniProt Q01892 1-262)
# Summary of the method: as §1
# ELK3 = biological target: T6, ELK3 (Homo sapiens, UniProt P41970 1-407)
# T6 sequence: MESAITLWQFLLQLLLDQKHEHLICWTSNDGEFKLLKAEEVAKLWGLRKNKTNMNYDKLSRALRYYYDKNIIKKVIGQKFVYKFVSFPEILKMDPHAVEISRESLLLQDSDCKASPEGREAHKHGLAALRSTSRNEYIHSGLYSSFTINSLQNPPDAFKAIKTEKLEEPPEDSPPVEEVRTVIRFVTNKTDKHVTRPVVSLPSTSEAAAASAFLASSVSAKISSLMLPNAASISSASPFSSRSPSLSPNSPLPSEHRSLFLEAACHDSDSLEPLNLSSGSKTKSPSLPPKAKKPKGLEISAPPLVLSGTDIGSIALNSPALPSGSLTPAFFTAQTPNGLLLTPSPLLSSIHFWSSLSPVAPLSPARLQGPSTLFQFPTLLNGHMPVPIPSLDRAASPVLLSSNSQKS
# Summary of the method: as §1
# FEV = biological target: T7, FEV (Homo sapiens, UniProt Q99581 1-238)
# T7 sequence: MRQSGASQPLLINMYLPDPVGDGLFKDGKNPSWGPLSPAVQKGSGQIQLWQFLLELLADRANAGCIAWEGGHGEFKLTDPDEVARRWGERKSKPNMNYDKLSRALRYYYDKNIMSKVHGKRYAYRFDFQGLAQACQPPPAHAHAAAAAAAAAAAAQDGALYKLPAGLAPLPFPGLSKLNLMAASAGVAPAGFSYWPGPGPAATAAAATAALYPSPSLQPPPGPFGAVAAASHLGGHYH
# Summary of the method: as §1
# ETV5 = ETV5 (Homo sapiens, UniProt P41161 1-510)
# Summary of the method: as §1
# SPIC = biological target: T8, SPIC (Homo sapiens, UniProt Q8N5J4 1-248)
# T8 sequence: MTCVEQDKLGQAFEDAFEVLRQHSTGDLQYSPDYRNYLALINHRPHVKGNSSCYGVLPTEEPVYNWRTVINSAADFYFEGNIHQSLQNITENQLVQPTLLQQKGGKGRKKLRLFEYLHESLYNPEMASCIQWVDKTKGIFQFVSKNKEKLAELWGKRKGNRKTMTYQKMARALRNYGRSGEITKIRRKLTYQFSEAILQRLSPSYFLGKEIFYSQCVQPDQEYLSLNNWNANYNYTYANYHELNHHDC
# Summary of the method: as §1
# ELF4 = ELF4 (Homo sapiens, UniProt Q99607 1-663)
# Summary of the method: as §1
# ELK4 = biological target: T9, ELK4 (Homo sapiens, UniProt P28324-2 1-405)
# T9 sequence: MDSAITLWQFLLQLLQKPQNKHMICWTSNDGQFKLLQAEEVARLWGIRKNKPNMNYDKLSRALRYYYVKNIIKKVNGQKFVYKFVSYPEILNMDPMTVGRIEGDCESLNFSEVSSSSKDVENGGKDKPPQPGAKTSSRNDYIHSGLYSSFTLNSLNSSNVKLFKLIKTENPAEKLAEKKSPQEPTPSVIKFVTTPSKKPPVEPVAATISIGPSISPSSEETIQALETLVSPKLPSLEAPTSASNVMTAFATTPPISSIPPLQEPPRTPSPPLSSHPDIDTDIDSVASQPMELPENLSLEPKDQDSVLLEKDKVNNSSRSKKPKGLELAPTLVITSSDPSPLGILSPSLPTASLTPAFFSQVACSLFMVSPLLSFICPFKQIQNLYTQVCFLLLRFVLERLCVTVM
# Summary of the method: as §1
# ETV2 = biological target: T10, ETV2 (Homo sapiens, UniProt O00321 1-342)
# T10 sequence: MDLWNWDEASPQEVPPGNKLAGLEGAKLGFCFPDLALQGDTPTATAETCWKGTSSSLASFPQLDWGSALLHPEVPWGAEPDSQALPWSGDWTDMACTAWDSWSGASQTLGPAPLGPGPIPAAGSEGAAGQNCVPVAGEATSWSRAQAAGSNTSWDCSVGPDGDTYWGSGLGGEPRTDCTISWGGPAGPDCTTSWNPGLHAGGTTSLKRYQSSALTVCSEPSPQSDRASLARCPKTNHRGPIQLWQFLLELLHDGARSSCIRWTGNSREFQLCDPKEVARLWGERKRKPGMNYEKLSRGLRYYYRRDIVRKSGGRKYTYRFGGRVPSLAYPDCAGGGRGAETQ
# Summary of the method: as §1
# ELF3 = biological target: T11, ELF3 (Homo sapiens, UniProt P78545 1-371)
# T11 sequence: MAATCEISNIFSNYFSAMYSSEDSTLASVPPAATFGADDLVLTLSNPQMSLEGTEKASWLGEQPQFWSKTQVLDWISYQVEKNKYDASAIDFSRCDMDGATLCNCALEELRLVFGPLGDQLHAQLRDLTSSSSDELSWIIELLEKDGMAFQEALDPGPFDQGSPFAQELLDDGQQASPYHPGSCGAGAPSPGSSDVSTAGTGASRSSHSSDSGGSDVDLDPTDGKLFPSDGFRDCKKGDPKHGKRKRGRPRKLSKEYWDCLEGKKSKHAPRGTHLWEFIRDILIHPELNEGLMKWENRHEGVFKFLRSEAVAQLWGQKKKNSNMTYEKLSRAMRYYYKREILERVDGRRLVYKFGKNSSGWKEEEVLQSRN
# Summary of the method: as §1
# ETV1 = ETV1 (Homo sapiens, UniProt P50549 1-477)
# Summary of the method: as §1
# Chain of ELF4 (Q99607 whole entry): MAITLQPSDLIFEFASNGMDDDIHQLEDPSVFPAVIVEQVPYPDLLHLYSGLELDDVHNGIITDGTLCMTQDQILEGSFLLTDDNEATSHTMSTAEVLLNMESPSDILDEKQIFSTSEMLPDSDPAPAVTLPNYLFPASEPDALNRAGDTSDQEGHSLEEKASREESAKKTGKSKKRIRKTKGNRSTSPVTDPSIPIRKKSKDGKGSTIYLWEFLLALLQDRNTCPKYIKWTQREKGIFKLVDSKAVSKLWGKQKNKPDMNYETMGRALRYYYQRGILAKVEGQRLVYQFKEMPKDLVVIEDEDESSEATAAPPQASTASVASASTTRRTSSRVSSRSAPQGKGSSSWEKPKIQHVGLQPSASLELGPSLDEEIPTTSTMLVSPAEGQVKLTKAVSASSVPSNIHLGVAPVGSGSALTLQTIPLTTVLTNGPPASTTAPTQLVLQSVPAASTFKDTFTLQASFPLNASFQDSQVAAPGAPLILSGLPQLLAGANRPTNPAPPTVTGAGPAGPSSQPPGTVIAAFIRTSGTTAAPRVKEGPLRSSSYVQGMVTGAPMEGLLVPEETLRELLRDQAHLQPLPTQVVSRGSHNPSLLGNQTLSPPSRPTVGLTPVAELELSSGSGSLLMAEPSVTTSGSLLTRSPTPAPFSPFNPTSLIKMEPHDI
# Chain of ELF1 (P32519 whole entry): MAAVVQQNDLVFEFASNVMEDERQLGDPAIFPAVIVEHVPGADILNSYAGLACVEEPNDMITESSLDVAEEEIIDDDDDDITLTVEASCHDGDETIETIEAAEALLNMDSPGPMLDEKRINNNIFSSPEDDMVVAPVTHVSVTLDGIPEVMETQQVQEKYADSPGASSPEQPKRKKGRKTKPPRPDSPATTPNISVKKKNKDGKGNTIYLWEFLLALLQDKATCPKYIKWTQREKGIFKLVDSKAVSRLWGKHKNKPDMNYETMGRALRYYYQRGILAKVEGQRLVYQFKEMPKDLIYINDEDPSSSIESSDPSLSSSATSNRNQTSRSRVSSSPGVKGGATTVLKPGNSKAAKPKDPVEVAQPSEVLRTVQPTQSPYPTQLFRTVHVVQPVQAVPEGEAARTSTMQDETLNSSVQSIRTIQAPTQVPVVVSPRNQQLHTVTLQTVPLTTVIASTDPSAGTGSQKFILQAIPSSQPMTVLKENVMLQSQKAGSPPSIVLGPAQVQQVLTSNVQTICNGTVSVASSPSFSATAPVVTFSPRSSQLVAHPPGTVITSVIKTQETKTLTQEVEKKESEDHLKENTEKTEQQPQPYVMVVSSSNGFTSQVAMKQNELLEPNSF
# Chain of SPIB (Q01892 whole entry): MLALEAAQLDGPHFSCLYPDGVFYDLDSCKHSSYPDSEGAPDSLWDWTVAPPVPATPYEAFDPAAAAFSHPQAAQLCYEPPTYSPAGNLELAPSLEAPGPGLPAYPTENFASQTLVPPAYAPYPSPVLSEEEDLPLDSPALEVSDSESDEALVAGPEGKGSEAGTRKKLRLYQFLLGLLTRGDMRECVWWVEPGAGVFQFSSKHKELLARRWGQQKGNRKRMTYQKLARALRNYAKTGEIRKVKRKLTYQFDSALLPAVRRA
# Chain of ETV5 (P41161 whole entry): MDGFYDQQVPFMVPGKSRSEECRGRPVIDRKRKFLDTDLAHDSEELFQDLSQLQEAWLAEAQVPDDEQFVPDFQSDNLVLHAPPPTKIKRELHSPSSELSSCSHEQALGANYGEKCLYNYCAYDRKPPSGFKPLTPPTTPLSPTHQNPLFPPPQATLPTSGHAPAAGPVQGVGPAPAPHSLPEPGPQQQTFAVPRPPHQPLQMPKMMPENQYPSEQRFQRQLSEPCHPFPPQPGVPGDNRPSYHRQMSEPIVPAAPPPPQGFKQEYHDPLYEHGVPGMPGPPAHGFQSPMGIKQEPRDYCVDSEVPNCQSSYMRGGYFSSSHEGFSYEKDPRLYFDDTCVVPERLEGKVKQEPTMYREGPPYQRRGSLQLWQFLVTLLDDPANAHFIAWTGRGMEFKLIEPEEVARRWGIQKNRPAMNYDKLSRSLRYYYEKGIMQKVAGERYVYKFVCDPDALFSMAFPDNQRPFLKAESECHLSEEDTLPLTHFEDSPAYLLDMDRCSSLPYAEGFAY
# Chain of ETV1 (P50549 whole entry): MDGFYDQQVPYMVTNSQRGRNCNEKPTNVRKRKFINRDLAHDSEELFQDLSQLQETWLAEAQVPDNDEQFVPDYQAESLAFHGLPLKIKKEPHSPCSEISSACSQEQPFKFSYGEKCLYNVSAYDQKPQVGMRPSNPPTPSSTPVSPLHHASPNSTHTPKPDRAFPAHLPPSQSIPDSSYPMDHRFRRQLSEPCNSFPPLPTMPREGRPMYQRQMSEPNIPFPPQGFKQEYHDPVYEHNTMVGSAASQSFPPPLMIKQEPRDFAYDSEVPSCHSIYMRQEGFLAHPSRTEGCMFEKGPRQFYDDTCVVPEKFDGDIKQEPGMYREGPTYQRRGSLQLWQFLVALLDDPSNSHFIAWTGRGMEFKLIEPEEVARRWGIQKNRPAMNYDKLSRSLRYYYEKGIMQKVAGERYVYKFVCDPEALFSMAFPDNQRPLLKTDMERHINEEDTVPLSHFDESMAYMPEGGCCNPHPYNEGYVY
sequence,measurement,setting,value
AGTACA,binding signal,FLI1,"1.13 fold enrichment (6-mer frequency, TF over GST control)"
same,binding signal,ELK1,"1.16 fold enrichment (6-mer frequency, TF over GST control)"
same,binding signal,GABPA,"1.12 fold enrichment (6-mer frequency, TF over GST control)"
same,binding signal,ERG,"1.19 fold enrichment (6-mer frequency, TF over GST control)"
same,binding signal,ELF1,"1.08 fold enrichment (6-mer frequency, TF over GST control)"
same,binding signal,EHF,"1.13 fold enrichment (6-mer frequency, TF over GST control)"
same,binding signal,SPI1,"1.17 fold enrichment (6-mer frequency, TF over GST control)"
same,binding signal,SPIB,"1.07 fold enrichment (6-mer frequency, TF over GST control)"
same,binding signal,ELK3,"1.31 fold enrichment (6-mer frequency, TF over GST control)"
same,binding signal,FEV,"1.13 fold enrichment (6-mer frequency, TF over GST control)"
same,binding signal,ETV5,"1.13 fold enrichment (6-mer frequency, TF over GST control)"
same,binding signal,SPIC,"1.07 fold enrichment (6-mer frequency, TF over GST control)"
same,binding signal,ELF4,"1.19 fold enrichment (6-mer frequency, TF over GST control)"
same,binding signal,ELK4,"1.07 fold enrichment (6-mer frequency, TF over GST control)"
same,binding signal,ETV2,"1.01 fold enrichment (6-mer frequency, TF over GST control)"
same,binding signal,ELF3,"1.13 fold enrichment (6-mer frequency, TF over GST control)"
same,binding signal,ETV1,"1.11 fold enrichment (6-mer frequency, TF over GST control)"
